Source: PubChem BioAssay (Center for Chemical Genomics, University of Michigan)
This is one part of a sample in which hits are shown more often than they occur.
Dicer processing: inhibitors of Dicer pre-microRNA processing, primary screen, biochemical, cat-ELCCA, chemiluminescence; cat-ELCCA pre-miR-21 Dicer processing; active compounds read high; 47,000 compounds, 6% hits; Endoribonuclease Dicer (Homo sapiens), Q9UPY3; z-score at 25 µM; AID 1347074, 2019; in the data active = z-score above about 3, passing the limit was not always enough;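 also: plate controls were vehicle for no effect and no enzyme for full effect; higher signal means more uncleaved substrate so more Dicer inhibition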
* marks the source's active call; other numbers are inactive results.

SMILES | Dicer processing
CNC(=O)n1cc(C)c(-c2ccccc2)n1 | -2.14
CCc1cccc(C)c1NC(=O)NNC(=O)Cc1nc(-c2ccccc2)sc1C | 2.64
S=c1[nH]nc(-c2ccccc2Cl)n1C1CCCCC1 | 0.48
CCOC(=O)c1cnc(SCC(=O)c2ccc(-c3ccccc3)cc2)nc1N | 1.33
O=C(NCCSCc1ccc(Cl)cc1)C(Cl)Cl | -1.26
COc1nc(NS(=O)(=O)c2ccc(C)cc2)nc(C)c1Cl | -0.17
O=c1[nH]cc(NCc2ccccc2)c(=O)[nH]1 | -10.2
CCN(CC)C(=O)c1sc2nc3c(cc2c1N)CCCC3 | 1.66
Cc1cc(C)c(S(=O)(=O)N2CCN(Cc3ccc4c(c3)OCO4)CC2)cc1C | 5.25
Cc1ccc(C)n1-c1cc([N+](=O)[O-])ccc1N1CCN(S(=O)(=O)c2cn(C)cn2)CC1 | 4.85*
COc1ccc(-c2noc(-c3cccc(C)c3)n2)cc1OC | -0.22
O=c1c2ccccc2c2ccccc2c(=O)n1Cc1ccccn1 | 2.44
COc1cc([C@@H]2Nc3c(C)cccc3[C@@H]3C=CC[C@@H]32)cc(Br)c1OC | 1.29
OC(COC1CCCCC1)Cn1c2ccccc2c2ccccc21 (stereo not drawn) | -0.54
CCCN1C(=O)C2(/C(=C(/O)c3ccc(C)cc3)C(=O)C(=O)N2CCOC)c2ccccc21 (stereo not drawn) | 1.23
Cc1ccc(S(=O)(=O)Nc2ccc3c(c2)Cc2cc(Br)ccc2-3)cc1 | 3.35*
CN(C)/C=C(\C#N)S(=O)(=O)c1cccs1 | -1.81
Cc1nc(N2CCCCC2)c2oc3ccccc3c2n1 | 0.92
O=c1sc2ccccc2c(N2CCN(c3ccccc3)CC2)c1[N+](=O)[O-] | 0.84
COC(=O)CC(=O)NC(CSC(=O)Nc1ccc(SC(F)(F)F)cc1)C(=O)OC (stereo not drawn) | -1.3
Nc1ccc(-c2nc3cc(N)ccc3o2)cc1 | -0.37
CCN(CC)c1ccc(C2Nc3c(C)cccc3-c3cc(C)nn32)c(O)c1 (stereo not drawn) | 0.45
CCN(CC)C(=S)Oc1c(C)c(C)nc(=S)n1CCCOC | 9.42*
Fc1ccc(-c2csc(Nc3cccnc3)n2)cc1 | 2.75
CN(NC(=O)c1ccncc1)c1ccc(C(F)(F)F)cc1[N+](=O)[O-] | -0.71
SMILES | Dicer processing
O=C1CCCC/C1=C\Nc1ccccc1 | 4.28*
COc1cccc(Cn2c(-c3cncs3)nc3ccccc32)c1 | -1.37
Cc1ccc2nc(Nc3nc(C)cc(=O)[nH]3)nc(C)c2c1 | 0.87
COC(=O)Cc1cc(OC)c(OC)cc1C(C)=O | 0.72
O=C(O)CSCC(=O)NCc1csc2ccc(Cl)cc12 | -2.43
CC(C)(C)Nc1nc(Cl)nc(Oc2ccc(=O)n(-c3ccccc3)n2)n1 | -0.17
Cn1c(=O)c2cc3cc(F)ccc3nc2n(C)c1=O | -0.37
Cc1nc(-c2ccc(C(F)(F)F)cc2)sc1Br | 17.9*
CC1(C)Cc2c(sc(NC(=O)CN3C(=O)C4CC=C(Cl)CC4C3=O)c2C#N)CO1 (stereo not drawn) | 4.82*
Cc1ccccc1Cn1c(SCc2nn[nH]n2)nc2c1c(=O)n(C)c(=O)n2C | 3.47*
COc1cccc(CN2CCN(Cc3cc(Br)ccc3O)CC2)c1OC | 3.76*
COc1cc(/C=C/c2cc(C(F)(F)F)[nH]c(=O)n2)ccc1O | -0.13
COCCOC(=O)C1=C(C)Nc2nc3ccccc3n2C1c1cccc(O)c1 (stereo not drawn) | 2.34
Cc1ccc(-c2nn(CCO)c(=O)c3ccccc23)cc1C | 1.72
Brc1ccc(-c2noc(CSc3nnc(-c4ccco4)n3-c3ccccc3)n2)cc1 | 1.69
CCn1cc(C(=O)O)c(=O)c2cc(F)c(N3CCN(C)CC3)cc21 | 3
CC1(C)CC(=O)C2=C(C1)Nc1[nH]c(=O)[nH]c(=O)c1C2c1cccnc1 (stereo not drawn) | -0.24
FC(F)(F)c1ccc(-c2n[nH]c(=S)o2)cc1 | 0.29
CN(Cc1ccccc1)C(=O)c1cc2n(n1)C(C(F)(F)F)CC(c1ccccc1)N2 (stereo not drawn) | 3.02*
NNC(=O)c1ccc(C(F)(F)F)cc1 | 2.3
Nc1ccc2oc(-c3cccc(-c4nc5cc(N)ccc5o4)n3)nc2c1 | -4.79
CC(C)(Oc1ccc(Cl)cc1)C(=O)Nc1sc2c(c1C(N)=O)CCC2 | -3.43
CCCN1C(=O)C2(/C(=C(/O)c3ccc(OCC)cc3)C(=O)C(=O)N2CCN(C)C)c2ccccc21 (stereo not drawn) | 50.8
O=C(CSc1nnc2sc3ccccc3n12)Nc1nc2c(s1)CCCC2 | 2.76
CC(C)(C)c1ccc(S/C(=C/C(=O)O)C(=O)O)cc1 | -0.41
SMILES | Dicer processing
COc1ccc(C2CC(=O)C3=C(C2)Nc2ccccc2NC3c2ccccc2)cc1 (stereo not drawn) | 3.45*
O=C1ON=C(c2ccccc2)/C1=C1\SC(C(=O)c2ccccc2)=NN1c1ccccc1 | 3.49*
COc1ccc(S(=O)(=O)N(C(=O)C(C)C)c2ccc3oc(=O)sc3c2)cc1 | 0.09
Cc1cccc(S(=O)(=O)Nc2ccc(-c3cn4cccc(C)c4n3)cc2)c1 | 10.4
CC1=C(C(=O)Nc2cc(C)ccn2)C(c2ccc(F)cc2)C2=C(CC(C)(C)CC2=O)N1 (stereo not drawn) | 1.78
O=C(c1cc2n(n1)C(C(F)(F)F)CC(c1ccc(Cl)cc1)N2)N1CCOCC1 (stereo not drawn) | 0.29
O=C(COc1cccc2cccnc12)N1CCN(C(=O)COc2cccc3cccnc23)CC1 | 0.42
COc1ccccc1N1CCN(S(=O)(=O)c2ccc(S(N)(=O)=O)cc2)CC1 | 1.72
